{
  "source": "PubChem BioAssay AID686933",
  "about": "(National Center for Advancing Translational Sciences (NCATS), 2013)",
  "note": "Records with an inconclusive call do not appear. The source made the active and inactive calls. The call rests on the fitted dose curve; in most records, active means well fitted inhibition curve with a large enough effect; inconclusive means small, poorly fitted or top-dose-only effect; inactive means flat fitted curve, though single readings scatter.",
  "data": [
    {"target": "Luciferin 4-monooxygenase (Photinus pyralis) (UniProt P08659)", "experiment": "qHTS screen for small molecules that inhibit ELG1-dependent DNA repair: SAR in Biochemical Luciferin Assay", "settings": "purified firefly luciferase, luciferin luminescence counter-screen; series mostly up to 57.5 µM; activity change, negative = inhibition: at the top concentration", "description": "Cancer cells divide rapidly compared to normal cells in the body. During cell division, cancer cells need to duplicate their genome by DNA replication. The failure of genome duplication leads to cancer cells' death. Therefore, inhibitors of DNA replication could specifically kill cancer cells. Based on this concept, many chemotherapeutic agents were developed and have been used to treat cancer patients. However, there are a limited number of agents available in the clinical setting, and some of those that do exist have low efficacy and severe side effects. Therefore, if we can find the compounds that effectively block DNA replication either by directly damaging DNA or by inhibiting other cellular mechanisms, the options for cancer treatment will be broadened. With this in mind, we developed a quantitative high-throughput ELG1-luciferase reporter gene assay. Small molecules that specifically block ELG1 function in response to DNA damage can be identified by monitoring the suppression of luciferase activity. Since ELG1 defines a pathway for repairing DNA damage, agents blocking ELG1 function can be used to sensitize cancer cells to chemotherapeutic agents whose mechanism of action involves the induction of DNA damage. This counter assay is a luciferase assay, that following treatment with putative ELG1 antagonists, aims to eliminate luciferase enhancers/inhibitors. NIH Molecular Libraries Probe Production Network [MLPCN] NIH Chemical Genomics Center [NCGC] MLPCN Grant: R03 MH092164 Assay Provider: Kyungjae Myung, NHGRI, NIH\n3 uL of substrate reagent will be pipetted into each well in 1536-well white, solid-bottom plates using a FRD dispenser, followed by addition of 23 nL of DMSO or compounds by pintool. After compound addition, 1 µL of luciferase will be added into the wells. The plates will be read in a ViewLux CCD-based plate reader.", "values": [
      {"smiles": "COc1cc2c(cc1OC)[C@@H]1C(=O)c3ccc4c(c3OC1CO2)CC(C(C)C)O4", "note": "(some centres undefined)", "activity change, negative = inhibition": "-6.85% (inactive)"},
      {"smiles": "C[C@@H]1C[C@@H]2[C@H]([C@H]3C=C(COC(=O)c4ccccc4)[C@@H](O)[C@]4(O)[C@@H](O)C(OC(=O)c5ccccc5)=C[C@@]14C3=O)C2(C)C", "activity change, negative = inhibition": "-2.41% (inactive)"},
      {"smiles": "CO/C1=C\\C(C)=C\\[C@@H](C)[C@@H](O)[C@H](C)C/C(C)=C/C=C/[C@H](OC)[C@H]([C@@H](C)[C@@H](O)[C@H](C)[C@H]2C[C@@H](O)[C@H](C)[C@@H](C(C)C)O2)OC1=O", "activity change, negative = inhibition": "1.32% (inactive)"},
      {"smiles": "COC[C@H]([C@@H](O)[C@@H](O)C(=O)NCC[C@@H](C)c1nc(/C=C/C[C@H]2OC3(C[C@H](O)[C@H]2C)OC([C@@H](C[C@@H](O)[C@@H](C)[C@@H](O)[C@@H](C)/C=C(C)/C(C)=C/C=C/C(C)=C\\C#N)OC)[C@@H](OP(=O)(O)O)C3(C)C)co1)N(C)C", "note": "(some centres undefined)", "activity change, negative = inhibition": "3.95% (inactive)"},
      {"smiles": "CN[C@@H]1C[C@@]2(C)O[C@@H]([C@@H]1OC)n1c3ccccc3c3c4c(c5c6ccccc6n2c5c31)C(=O)NC4", "activity change, negative = inhibition": "3.86% (inactive)"},
      {"smiles": "COc1cc2c(cc1OC)C1C(=O)c3c(cc4c(c3O)C=CC(C)(C)O4)OC1CO2", "note": "(centres undefined)", "activity change, negative = inhibition": "-21.9% (inactive)"},
      {"smiles": "C[C@@H]1C[C@H]2CC[C@H](O2)[C@H](C)C(=O)O[C@@H](C)C[C@@H]2CC[C@@H](O2)[C@@H](C)C(=O)O[C@H](C)C[C@H]2CC[C@H](O2)[C@H](C)C(=O)O[C@@H](C)C[C@@H]2CC[C@@H](O2)[C@@H](C)C(=O)O1", "activity change, negative = inhibition": "-15.6% (inactive)"},
      {"smiles": "CCCCCCCCCCCCCC(=O)O[C@@H]1[C@@H](C)[C@@]2(O)[C@H](C=C(CO)C[C@]3(O)C(=O)C(C)=C[C@@H]23)[C@@H]2C(C)(C)C12OC(C)=O", "note": "(some centres undefined)", "activity change, negative = inhibition": "-22.1% (inactive)"},
      {"smiles": "CCCCCC1C(=O)O[C@H](C)[C@@H](NC(=O)c2cccc(NC=O)c2O)C(=O)OC(C)C1OC(=O)CC(C)C", "note": "(some centres undefined)", "activity change, negative = inhibition": "0.76% (inactive)"}
    ]}
  ]
}
